The first test relates to Plasmodium falciparum NF54-HGL (transmission to Anopheles stephensi). The experiment in a line: percentage of barcode signal found in uninfected mosquitoes (transmission-blocking activity); higher = stronger blocking of transmission to mosquito, active = 80 or more. Conditions: 10 µM; gametocyte preincubation time 24 h; readout time post-feed 8 days. As for the experimental part:
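The mixture was fed to Anopheles stephensi in 96-well plates as blood meals tagged with DNA-barcoded Asaia bacteria. Eight days later, mosquitoes were classed infected or uninfected by luminescence (mean + 5 SD of unfed controls). Barcodes were quantified by Luminex MagPlex-TAG in the pooled uninfected and infected Asaia cultures, background-corrected, and the score is % of barcode signal in uninfected mosquitoes = 100*Iu/(Iu+Ii).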
For `COc1cncc(-c2cncc(N3CCN(c4ccncc4)CC3)n2)c1`, the “percentage of barcode signal found in uninfected mosquitoes” value (shortened to “percentage of barcode signal found”) is 63.9% (inactive).

For `O=C(Nc1nnc(-c2ccc(Cl)cc2)o1)c1cccc(C(F)(F)F)c1`, the “percentage of barcode signal found” value was -0.664% (inactive).

In the case of `Cc1cccnc1NC(=O)c1cccc(OCc2c(C)noc2C)c1`, the “percentage of barcode signal found” value is -2.5% (inactive).

Take `Cc1nc2ccccn2c1C(=O)NCc1ccc(Cl)cc1`: the “percentage of barcode signal found” value is 48.8% (inactive).

Consider `CCc1nc2ccccc2n1CC(O)COc1cc(C)ccc1Cl` (stereo not drawn), for which the “percentage of barcode signal found” value is 41.3% (inactive).

Regarding `c1csc(-c2cnc3sc(NCC4CCOCC4)nn23)c1`, the “percentage of barcode signal found” value was 38.7% (inactive).

`CCN(CC)S(=O)(=O)c1ccc(Cl)c(C(=O)Nc2ccc3nc(C)sc3c2)c1`: the “percentage of barcode signal found” value was 86.1% (active).

As to `O=C(NC1CC1)c1ccc(CSCc2ccccc2Cl)o1`, the “percentage of barcode signal found” value was 36.9% (inactive).

Regarding `CC(C)(C)c1cc(C(=O)Nc2cccnc2)cc(C(=O)Nc2cccnc2)c1`, the “percentage of barcode signal found” value is 41.8% (inactive).

As to `CC(C)C(C(=O)Nc1ccc(S(=O)(=O)N(C)C)cc1)c1ccc(Cl)cc1` (stereo not drawn), the “percentage of barcode signal found” value is 49.7% (inactive).

Consider `N=C(N)Nc1ccc(-c2ccc(-c3ccc(N=C(N)N)c(Cl)c3)o2)cc1Cl`, for which the “percentage of barcode signal found” value was 101% (active).

`COc1ccc(C2CC(c3cccs3)=NN2C(=O)c2ccco2)cc1OC` (stereo not drawn): the “percentage of barcode signal found” value was 57.1% (inactive).

In the case of `CCOc1ccc2cc(-c3nn(C(C)(C)C)c(N)c3C(N)=O)cnc2c1`, the “percentage of barcode signal found” value was 71.5% (inactive).

With `Nc1ncnc2c1c(Cc1cccc3ccccc13)nn2CC1CCNCC1`, the “percentage of barcode signal found” value was 74.2% (inactive).

For `CCCn1nnc(NC(=O)COc2ccc(C3CCCCC3)cc2)n1`, the “percentage of barcode signal found” value is 3.33% (inactive).

With `CN1CCN(c2cc(-c3ccc(F)cc3)nc(-c3ccncc3)n2)CC1`, the “percentage of barcode signal found” value is 1.2% (inactive).

Regarding `O=C(Nc1ccc(N2CCNCC2)cc1)c1ccn2ncc(-c3cccc(Cl)c3)c2n1`, the “percentage of barcode signal found” value was 81.5% (active).

Staying with this test, now noted: 20 µM; gametocyte preincubation time 24 h; readout time post-feed 8 days.
`Nc1ncc(Br)cc1-c1nc2cc(Cl)cnc2[nH]1`: the “percentage of barcode signal found” value was 21.4% (inactive).

`FC(F)(F)c1ccc(N(c2cccnc2)C2CCN(c3ccc(C(F)(F)F)cn3)CC2)cc1`: the “percentage of barcode signal found” value was 27.4% (inactive).

Regarding `O=C(C1CCN(c2nnc(-n3cccc3)s2)CC1)N1CCC(Cc2ccccc2)CC1`, the “percentage of barcode signal found” value was 28.5% (inactive).

Take `C[C@H](c1ccc2c(c1)CCCC2)N(C)c1ncc2c(N)nc(N)nc2n1`: the “percentage of barcode signal found” value was 0.379% (inactive).

In the case of `CC(=O)NCC1CN(c2ccc(-c3ccc(CO)cc3)c(F)c2)C(=O)O1` (stereo not drawn), the “percentage of barcode signal found” value was 30.3% (inactive).

For the compound `CCC(Sc1nc2ccccc2o1)C(=O)Nc1nnc(C)s1` (stereo not drawn), the “percentage of barcode signal found” value is -0.757% (inactive).

Take `CCOC(=O)c1noc(N)c1-c1ccccc1`: the “percentage of barcode signal found” value is 25.4% (inactive).

For `CCN(CC)CCCN1CCN(C(=O)c2cccc(-c3noc(C(F)(F)F)n3)c2)CC1`, the “percentage of barcode signal found” value was 64.3% (inactive).

`Cc1cc(NCCc2ccccc2)nc(NC(=N)Nc2ccc(Cl)cc2)n1`: the “percentage of barcode signal found” value is 75.8% (inactive).

`Nc1ncc(-c2cn[nH]c2)cc1-c1nc2cc(Cl)cnc2[nH]1`: the “percentage of barcode signal found” value was 48.9% (inactive).

As for `O=C(CN1CCOCC1)Nc1ccc2ncnc(Nc3ccc(OCc4cccc(F)c4)c(Cl)c3)c2c1`, the “percentage of barcode signal found” value was 1.6% (inactive).

For the compound `CC1(COc2ccc(N3CCC(Oc4ccc(OC(F)(F)F)cc4)CC3)cc2)Cn2cc([N+](=O)[O-])nc2O1` (stereo not drawn), the “percentage of barcode signal found” value was 39.6% (inactive).

`NCCC(O)C(=O)N[C@@H]1C[C@H](N)[C@@H](OC2O[C@H](CN)[C@@H](O)[C@H](O)[C@H]2O)[C@H](O)C1OC1O[C@H](CO)[C@@H](O)[C@H](N)[C@H]1O` (stereo partly drawn): the “percentage of barcode signal found” value is 37.6% (inactive).

In the case of `COc1ccc(Cn2cnc3c(-c4ccco4)nc(Cl)nc32)cc1`, the “percentage of barcode signal found” value is 21.6% (inactive).

For `O=C1[C@@H](Oc2ccccc2)[C@@H](c2ccc(Cl)cc2)N1CCn1cnc2c(NCc3ccccc3)ncnc21`, the “percentage of barcode signal found” value was 1.2% (inactive).

For `NC(=O)c1cc(Br)ccc1OCCOc1ccccc1`, the “percentage of barcode signal found” value was 0.0693% (inactive).

With `Cc1cc(O)nc(-n2nc(C)cc2C)n1`, the “percentage of barcode signal found” value was 70.1% (inactive).

As to `CCCCc1ccc(C(=O)Nc2nccc3ccccc23)nc1`, the “percentage of barcode signal found” value is 48.5% (inactive).

As to `Cc1cc(OCC(=O)Nc2ccc(C(C)C)cc2)n(C)c(=O)c1C#N`, the “percentage of barcode signal found” value was 35% (inactive).

As to `COc1cc(C2=NCCN2)cc2cc(-c3ccc(C4=NCCN4)cc3)oc12`, the “percentage of barcode signal found” value is 95.1% (active).

Regarding `CNCCC(Oc1ccc(C(F)(F)F)cc1)c1ccccc1` (stereo not drawn), the “percentage of barcode signal found” value was 27.5% (inactive).

The values above are taken from the supplement of paper PMC8726507.
